{
  "source": "PubChem BioAssay (EPA / NIEHS)",
  "note": "The source made the active and inactive calls. Rule for the calls: active = hit-call score of the fitted dose curve at least 0.9, where 1 is the maximum; inactive = score below 0.9.",
  "data": [
    {"experiment": "APR_HepG2_P-H2AX_24hr: Apredica 24-hour HepG2 Assay for H2AX Phosphorylation (AID 2282920)", "conditions": "high-content imaging, actives raise or lower the signal", "procedure,_shortened": "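Human HepG2 liver cells, treated 24 hr with test chemicals (0.39–200 uM, final DMSO 0.5% v/v), are fixed and co-stained for phospho-H2A.x and c-Jun with Hoechst. Imaged intensity is fitted in both directions against DMSO controls.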", "values": [
      {"smiles": "CN1COCN(Cc2cnc(Cl)s2)C1=N[N+](=O)[O-]", "outcome": "inactive"},
      {"smiles": "O=C(O)c1cc(Oc2ccc(C(F)(F)F)cc2Cl)ccc1[N+](=O)[O-]", "outcome": "inactive"},
      {"smiles": "Nc1c(Cl)cc([N+](=O)[O-])cc1Cl", "outcome": "inactive"},
      {"smiles": "CSc1nc(NC(C)C)nc(NC(C)C)n1", "outcome": "inactive"},
      {"smiles": "COP(=O)(NC(C)=O)SC", "note": "(configuration not stated)", "outcome": "inactive"},
      {"smiles": "CCOP(=S)(OCC)OC(Cl)C(Cl)(Cl)Cl", "note": "(configuration not stated)", "outcome": "inactive"},
      {"smiles": "COc1cc(OC)nc(Sc2cccc(Cl)c2C(=O)O)n1", "outcome": "inactive"},
      {"smiles": "CC1=NNC(=O)N(/N=C/c2cccnc2)C1", "outcome": "inactive"},
      {"smiles": "CCC(=O)Nc1ccc(Cl)c(Cl)c1", "outcome": "inactive"},
      {"smiles": "COc1cccc(C(=O)NN(C(=O)c2cc(C)cc(C)c2)C(C)(C)C)c1C", "outcome": "inactive"},
      {"smiles": "CCCSP(=O)(OCC)Oc1ccc(Br)cc1Cl", "note": "(configuration not stated)", "outcome": "inactive"},
      {"smiles": "COc1ccc(C(=CC(=O)N2CCOCC2)c2ccc(Cl)cc2)cc1OC", "outcome": "inactive"},
      {"smiles": "S=C1NCCN1", "outcome": "inactive"},
      {"smiles": "CC(C)[C@H](C(=O)O[C@H](C#N)c1cccc(Oc2ccccc2)c1)c1ccc(Cl)cc1", "outcome": "inactive"},
      {"smiles": "CCOP(=S)(OCC)Oc1ccc([N+](=O)[O-])cc1", "outcome": "inactive"},
      {"smiles": "Nc1nc(N)nc(NC2CC2)n1", "outcome": "inactive"},
      {"smiles": "CCCSP(=O)(OCC)SCCC", "outcome": "inactive"},
      {"smiles": "FC(F)C(F)(F)OCC(Cn1cncn1)c1ccc(Cl)cc1Cl", "note": "(configuration not stated)", "outcome": "inactive"},
      {"smiles": "CC1(C(=O)Nc2ccc(O)c(Cl)c2Cl)CCCCC1", "outcome": "inactive"},
      {"smiles": "CN(C)[C@@H]1C(=O)C(C(N)=O)=C(O)[C@@]2(O)C(=O)C3=C(O)c4c(O)cccc4[C@@](C)(O)[C@H]3[C@H](O)[C@@H]12", "outcome": "inactive"},
      {"smiles": "CNC(=O)Oc1cccc2c1OC(C)(C)O2", "AC50": "99.4 µM (active)"},
      {"smiles": "CSC1=N[C@@](C)(c2ccccc2)C(=O)N1Nc1ccccc1", "outcome": "inactive"},
      {"smiles": "CC(C)=CC1C(C(=O)OCN2C(=O)C3=C(CCCC3)C2=O)C1(C)C", "note": "(configuration not stated)", "AC50": "99.3 µM (active)"},
      {"smiles": "CC[C@H](C)[C@H]1O[C@]2(C=C[C@@H]1C)C[C@@H]1C[C@@H](C/C=C(\\C)[C@@H](O[C@H]3C[C@H](OC)[C@@H](O[C@H]4C[C@H](OC)[C@@H](NC)[C@H](C)O4)[C@H](C)O3)[C@@H](C)/C=C/C=C3\\CO[C@@H]4[C@H](O)C(C)=C[C@@H](C(=O)O1)[C@]34O)O2", "outcome": "inactive"},
      {"smiles": "N#CSCSC#N", "outcome": "inactive"},
      {"smiles": "COP(=O)(OC)C(O)C(Cl)(Cl)Cl", "note": "(configuration not stated)", "AC50": "100 µM (active)"},
      {"smiles": "Cc1ccn2nc(S(=O)(=O)Nc3c(F)cccc3F)nc2n1", "outcome": "inactive"},
      {"smiles": "CCC(CC)Nc1c([N+](=O)[O-])cc(C)c(C)c1[N+](=O)[O-]", "outcome": "inactive"},
      {"smiles": "CCCCOC(=O)c1ccccc1C(=O)O", "outcome": "inactive"},
      {"smiles": "CCCOc1nn(C(=O)NS(=O)(=O)c2ccccc2C(=O)OC)c(=O)n1C", "outcome": "inactive"},
      {"smiles": "C[N+]1(C)CCCCC1", "outcome": "inactive"},
      {"smiles": "CC(C)N(C(=O)SCC(Cl)=C(Cl)Cl)C(C)C", "outcome": "inactive"},
      {"smiles": "CCOP(=S)(OCC)Oc1ccc2c(C)c(Cl)c(=O)oc2c1", "outcome": "inactive"},
      {"smiles": "CCc1cccc(CC)c1N(COC)C(=O)CCl", "AC50": "70.7 µM (active)"},
      {"smiles": "CCOC(=O)COc1cc(-c2nn(C)c(OC(F)F)c2Cl)c(F)cc1Cl", "outcome": "inactive"},
      {"smiles": "CCOP(=O)(OCC)Oc1cc(C)nc(C(C)C)n1", "outcome": "inactive"}
    ]},
    {"experiment": "APR_HepG2_StressKinase_72hr: Apredica 72-hour HepG2 Assay for Stress Kinase (AID 2282921)", "conditions": "HepG2 stress kinase (phospho-c-Jun) imaging, actives raise or lower the signal", "procedure,_shortened": "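After a 72 h compound treatment spanning 0.39 to 200 uM, formaldehyde-fixed cells are labelled for phosphorylated c-Jun and nuclei, imaged by automated fluorescence microscopy, and activity is fitted in both directions relative to DMSO controls.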", "values": [
      {"smiles": "CN1COCN(Cc2cnc(Cl)s2)C1=N[N+](=O)[O-]", "outcome": "inactive"},
      {"smiles": "O=C(O)c1cc(Oc2ccc(C(F)(F)F)cc2Cl)ccc1[N+](=O)[O-]", "outcome": "inactive"},
      {"smiles": "Nc1c(Cl)cc([N+](=O)[O-])cc1Cl", "outcome": "inactive"},
      {"smiles": "CSc1nc(NC(C)C)nc(NC(C)C)n1", "outcome": "inactive"},
      {"smiles": "COP(=O)(NC(C)=O)SC", "note": "(configuration not stated)", "outcome": "inactive"},
      {"smiles": "CCOP(=S)(OCC)OC(Cl)C(Cl)(Cl)Cl", "note": "(configuration not stated)", "outcome": "inactive"},
      {"smiles": "COc1cc(OC)nc(Sc2cccc(Cl)c2C(=O)O)n1", "outcome": "inactive"},
      {"smiles": "CC1=NNC(=O)N(/N=C/c2cccnc2)C1", "outcome": "inactive"},
      {"smiles": "CCC(=O)Nc1ccc(Cl)c(Cl)c1", "outcome": "inactive"},
      {"smiles": "COc1cccc(C(=O)NN(C(=O)c2cc(C)cc(C)c2)C(C)(C)C)c1C", "outcome": "inactive"},
      {"smiles": "CCCSP(=O)(OCC)Oc1ccc(Br)cc1Cl", "note": "(configuration not stated)", "outcome": "inactive"},
      {"smiles": "COc1ccc(C(=CC(=O)N2CCOCC2)c2ccc(Cl)cc2)cc1OC", "outcome": "inactive"},
      {"smiles": "S=C1NCCN1", "outcome": "inactive"},
      {"smiles": "CC(C)[C@H](C(=O)O[C@H](C#N)c1cccc(Oc2ccccc2)c1)c1ccc(Cl)cc1", "outcome": "inactive"},
      {"smiles": "CCOP(=S)(OCC)Oc1ccc([N+](=O)[O-])cc1", "outcome": "inactive"},
      {"smiles": "Nc1nc(N)nc(NC2CC2)n1", "outcome": "inactive"},
      {"smiles": "CCCSP(=O)(OCC)SCCC", "outcome": "inactive"},
      {"smiles": "FC(F)C(F)(F)OCC(Cn1cncn1)c1ccc(Cl)cc1Cl", "note": "(configuration not stated)", "outcome": "inactive"},
      {"smiles": "CC1(C(=O)Nc2ccc(O)c(Cl)c2Cl)CCCCC1", "outcome": "inactive"},
      {"smiles": "CN(C)[C@@H]1C(=O)C(C(N)=O)=C(O)[C@@]2(O)C(=O)C3=C(O)c4c(O)cccc4[C@@](C)(O)[C@H]3[C@H](O)[C@@H]12", "outcome": "inactive"},
      {"smiles": "CNC(=O)Oc1cccc2c1OC(C)(C)O2", "outcome": "inactive"},
      {"smiles": "CSC1=N[C@@](C)(c2ccccc2)C(=O)N1Nc1ccccc1", "outcome": "inactive"},
      {"smiles": "CC(C)=CC1C(C(=O)OCN2C(=O)C3=C(CCCC3)C2=O)C1(C)C", "note": "(configuration not stated)", "outcome": "inactive"},
      {"smiles": "CC[C@H](C)[C@H]1O[C@]2(C=C[C@@H]1C)C[C@@H]1C[C@@H](C/C=C(\\C)[C@@H](O[C@H]3C[C@H](OC)[C@@H](O[C@H]4C[C@H](OC)[C@@H](NC)[C@H](C)O4)[C@H](C)O3)[C@@H](C)/C=C/C=C3\\CO[C@@H]4[C@H](O)C(C)=C[C@@H](C(=O)O1)[C@]34O)O2", "outcome": "inactive"},
      {"smiles": "N#CSCSC#N", "outcome": "inactive"},
      {"smiles": "COP(=O)(OC)C(O)C(Cl)(Cl)Cl", "note": "(configuration not stated)", "outcome": "inactive"},
      {"smiles": "Cc1ccn2nc(S(=O)(=O)Nc3c(F)cccc3F)nc2n1", "outcome": "inactive"},
      {"smiles": "CCC(CC)Nc1c([N+](=O)[O-])cc(C)c(C)c1[N+](=O)[O-]", "outcome": "inactive"},
      {"smiles": "CCCCOC(=O)c1ccccc1C(=O)O", "outcome": "inactive"},
      {"smiles": "CCCOc1nn(C(=O)NS(=O)(=O)c2ccccc2C(=O)OC)c(=O)n1C", "outcome": "inactive"},
      {"smiles": "C[N+]1(C)CCCCC1", "outcome": "inactive"},
      {"smiles": "CC(C)N(C(=O)SCC(Cl)=C(Cl)Cl)C(C)C", "outcome": "inactive"},
      {"smiles": "CCOP(=S)(OCC)Oc1ccc2c(C)c(Cl)c(=O)oc2c1", "outcome": "inactive"},
      {"smiles": "CCc1cccc(CC)c1N(COC)C(=O)CCl", "outcome": "inactive"},
      {"smiles": "CCOC(=O)COc1cc(-c2nn(C)c(OC(F)F)c2Cl)c(F)cc1Cl", "outcome": "inactive"},
      {"smiles": "CCOP(=O)(OCC)Oc1cc(C)nc(C(C)C)n1", "outcome": "inactive"}
    ]}
  ]
}
